These results are taken from PubChem BioAssay (NCATS).

Several values for one entry are separate records, joined by “and”; a condition that tells them apart may be missing. Equal entries are not always repeated. Values without a mark were called inactive. Records with an inconclusive call do not appear. Activity calls are given as the source filed them. Unless noted, the call rests on the fitted dose curve; in most records, active means well fitted curve in the direction sought with a large enough effect; inconclusive means small, poorly fitted or top-dose-only effect, or another doubt; inactive means no such curve, though single readings can be large; an effect the other way counts as inactive or inconclusive.

For one test, the system named is 7G8. Description: qHTS profiling for inhibitors of Plasmodium falciparum proliferation (AID 504749). Further: nearly all actives have a fitted effect of over 60% in size. Further: potency means the concentration at half of the fitted maximal effect. The conditions noted are these: P. falciparum in erythrocytes, SYBR Green DNA, 72 h; series mostly up to 12.8 µM. The method in brief:
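Three-day growth assay of blood-stage parasites in erythrocytes (0.3% parasitemia, 2.5% hematocrit) at 37 C, 5% CO2, quantified by SYBR Green DNA staining after overnight detergent lysis.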

Test [1] can be described thus: Cell Viability - BJ (AID 421; calls by dose curve;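 further: potency means the concentration at half of the fitted maximal effect; cells exposed to compound for 40 hours at 37 °C before readout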). The settings on record: BJ fibroblast viability, qHTS. The method in brief:
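Cytotoxicity in human BJ foreskin fibroblasts is scored as loss of cellular ATP after a 40-hour exposure, measured by luciferase luminescence. Controls are DMSO and 100 uM tamoxifen.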

The nature of test [2]: Cell Viability - HepG2 (AID 433; calls by dose curve;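 further: potency means the concentration at half of the fitted maximal effect; potency for ATP loss meaning cytotoxicity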). The settings on record: qHTS. The method in brief:
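In this qHTS format, a 40 h, 37 °C compound incubation of HepG2 cells in complete medium precedes a 20 min CellTiter-Glo step at room temperature. Tamoxifen and doxorubicin serve as positive controls; Hill-equation fits yield AC50.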
On the technique in general: In qHTS, concentration-response curves come from the screen itself.

Test [3] in a line: Cell Viability - NIH 3T3 (AID 541).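 Further: plate controls were DMSO alone for no effect and tamoxifen positive control for full effect; nearly all actives have a fitted effect of over 25% in size.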 The settings on record: NIH 3T3 cell viability, qHTS; activity change, negative = cytotoxicity: at 92.2 µM (top of the series). The method in brief:
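AC50 values reflect concentration-dependent loss of intracellular ATP in NIH 3T3 cells after 40 hr treatment in complete culture medium, quantified by luciferase-based luminescence.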

Test [4] is described as follows: Cell Viability - HUV-EC-C (AID 542). Further: nearly all actives have a fitted effect of over 35% in size. Further: potency means the concentration at half of the fitted maximal effect. On activity change, negative = cytotoxicity: on the % scale 0 is the no-effect control and ±100 the full control effect. The method in brief: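 Decrease in cellular ATP, quantified by luciferase luminescence, reflects toxicity in normal human vascular endothelial HUV-EC-C cells given compound for 40 hr in complete culture medium. Values are AC50s from concentration-response curves.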
Test [5] in a line: Cell Viability - Renal Proximal Tubule (AID 545).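 Further: 0% = DMSO only and -100% = 100 µM tamoxifen; nearly all actives have a fitted effect of over 40% in size.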 The conditions noted are these: renal proximal tubule cells viability; at 91.7 µM (top of the series), primary cells of rat origin unless noted. An outline of the steps: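 In this qHTS format, normal rat kidney-derived proximal tubule cells in complete culture medium receive compound titrations, then sit 40 hours at 37 °C before luciferase-based ATP quantitation; potency is reported as AC50 from concentration-response curves.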

The nature of test [6]: Cellular Toxicity (caspase-3) HepG2 (AID 654).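 Further: cells exposed to compound for 16 hours before reading; 0% = DMSO alone and 100% = caspase signal from 100 µM tamoxifen.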 The method in brief: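 qHTS, HepG2, 1500 cells/well, complete medium; cpd 16 h 37 °C; Caspase-Glo 3/7, 20 min RT; lum. Norm: DMSO vs 100 uM tamoxifen; AC50 Hill fit.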
Test [7] can be described thus: Cellular Toxicity (caspase-3) HUV-EC-C (AID 656).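 Further: 0% = DMSO basal and 100% = 100 µM tamoxifen.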 An outline of the steps:
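Concentration-dependent caspase 3/7 induction was assessed in HUV-EC-C cells exposed for 16 hours. Data scaled between DMSO and tamoxifen (100 uM) controls.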

A short description of test [8]: Cellular Toxicity (caspase-3) SHSY5Y (AID 657). An outline of the steps: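 Readout: caspase-cleaved peptide-aminoluciferin substrate driving luciferase light in SH-SY5Y neuroblastoma cells after 16 h treatment. Response normalized to DMSO and 10 uM staurosporine controls.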
The nature of test [9]: Cellular Toxicity (caspase-3) BJ (AID 658).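 Further: 0% = DMSO basal and 100% = 10 µM staurosporine.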 An outline of the steps: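 Readout: Caspase-Glo 3/7 luminescence increase in BJ cells after 16 hr treatment at 37 °C. Staurosporine and tamoxifen served as positive controls; AC50 values came from Hill modelling of data normalized to DMSO and 10 uM staurosporine.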
Test [10] in a line: Cellular Toxicity (caspase-3) MRC-5 (AID 659).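 Further: 0% = DMSO basal and 100% = 10 µM staurosporine.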 An outline of the steps:
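Concentration-dependent caspase 3/7 activation is measured in human normal lung fibroblasts (MRC-5) following 16-hour treatment. AC50 values come from standard Hill-equation modeling of luminescence normalized to DMSO and 10 uM staurosporine.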

Test [11] can be described thus: Cellular Toxicity (caspase-3) SK-N-SH (AID 661).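 Further: 0% = DMSO basal and 100% = 10 µM staurosporine.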 The method in brief: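 Caspase 3/7 activation is measured as a luminescence increase from aminoluciferin released by substrate cleavage in SK-N-SH cells after 16 hr compound treatment; values are AC50 from concentration-response curves.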
Test [12] in a line: Cellular Toxicity (caspase-3) H-4-II-E (AID 663).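 Further: cells exposed to compound for 16 hr before readout; 0% = DMSO basal and 100% = 100 µM tamoxifen.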 An outline of the steps: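 Apoptosis induction is scored as increased luminescence from caspase 3/7 substrate cleavage in rat hepatoma H-4-II-E cells exposed to compound for 16 hr. Activity is scaled between DMSO and 100 uM tamoxifen.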
Test [13] is described as follows: Cellular Toxicity (caspase-3) NIH 3T3 (AID 666).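 Further: caspase signal read after 16 h compound exposure; 0% = DMSO basal and 100% = 100 µM tamoxifen stimulation.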 An outline of the steps:
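Concentration-response qHTS in NIH 3T3 mouse fibroblasts scores caspase-3/7 activation as rising luminescence after 16 hr compound exposure. Signals are scaled between DMSO-only and 100 uM tamoxifen.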

The nature of test [14]: Cell Viability - LYMP2-025 (AID 976).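 Further: cells exposed to compound for 24 h at 37 °C.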 Further: potency means the concentration at half of the fitted maximal effect.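 On activity change, negative = cytotoxicity: plate controls were DMSO only for no effect and tetraoctylammonium bromide control for full effect.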 An outline of the steps: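 In qHTS format, LYMP2-025 lymphoblastoid cells in complete culture medium received compound for 24 hr; ATP-based CellTiter-Glo signal gave viability, with AC50 derived by Hill equation.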
Test [15] has as its target Voltage-gated inwardly rectifying potassium channel KCNH2 (Homo sapiens) (UniProt Q12809). Description: qHTS Assay for Small Molecule Inhibitors of the Human hERG Channel Activity (AID 588834).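 Further: lower thallium flux fluorescence means stronger hERG block; nearly all actives have a fitted effect of over 50% in size.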 Further: potency means the concentration at half of the fitted maximal effect. An outline of the steps:
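Blockade is seen as reduced FluxOR thallium-flux fluorescence in U2OS cells expressing hERG from a BacMam construct, in Opti-MEM with 2% FCS. Concentration-response data fitted to the Hill equation for AC50.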

Test [16] concerns the target Tumor necrosis factor (Homo sapiens) (UniProt P01375). Nature of the test: qHTS assay to identify small molecules that stimulate Tumor Necrosis Factor-alpha (TNF-alpha) secretion (AID 651757; active means well fitted curve in the direction sought with a large enough effect in the signal ratio; the % refers to the signal ratio; further: 0% is about no effect). The method in brief: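 Secreted TNF-alpha from compound-treated THP-1 cells (17 hrs, 37 C) was quantified with a homogeneous time-resolved fluorescence antibody assay.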
Test [17] in a line: qHTS assay for small molecule agonists of the antioxidant response element (ARE) signaling pathway measured by Nrf2-dependant transcriptional activity - cell viability counter screen (AID 720653; active means well fitted curve in the direction sought with a large enough effect in the repeat runs; an effect the other way counts as inactive or inconclusive; further: on the % scale 0 is the no-effect control and ±100 the full control effect). The conditions noted are these: ARE-bla HepG2 viability, CellTiter-Glo ATP luminescence, 16 h; active compounds read low. An outline of the steps:
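Cytotoxicity counter screen: intracellular ATP quantified by CellTiter-Glo luminescence in the same ARE-bla HepG2 plates, after 16 h compound exposure and a 2 h beta-lactamase substrate step.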

Test [18] can be described thus: qHTS assay for cell viability of HEK293 cells (AID 743288). Further: on the % scale 0 is the no-effect control and ±100 the full control effect; nearly all actives have a fitted effect of over 50% in size. The conditions noted are these: ATP luminescence (CellTiter-Glo), 18 h; max response: active compounds read low. The method in brief: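 Luminescent ATP quantitation served as the viability read-out. Cells (parental HEK293, 2,000/well) received compounds after at least 5 h at 37 C and were exposed for 18 h before a 30 min room-temperature reagent step.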

A short description of test [19]: qHTS assay for cell viability of the p53RE-bla HCT-116 cell line (AID 743292). Further: on the % scale 0 is the no-effect control and ±100 the full control effect; nearly all actives have a fitted effect of over 55% in size. An outline of the steps:
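Compound-exposed HCT-116 (p53RE-bla) cells, 4,000 per well, were kept 16 h at 37 C following a 5 h preincubation. Cell number was estimated from total ATP by CellTiter-Glo luminescence read after 30 min at room temperature.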

Tumor necrosis factor (Homo sapiens), sequence (P01375 whole entry, looked up): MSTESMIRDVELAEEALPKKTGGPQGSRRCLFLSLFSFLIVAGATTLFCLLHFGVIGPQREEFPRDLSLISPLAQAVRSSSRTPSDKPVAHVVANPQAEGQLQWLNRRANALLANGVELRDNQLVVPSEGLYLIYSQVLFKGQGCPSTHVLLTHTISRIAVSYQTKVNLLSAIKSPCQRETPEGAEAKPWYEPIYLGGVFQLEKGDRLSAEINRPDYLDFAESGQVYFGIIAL
Voltage-gated inwardly rectifying potassium channel KCNH2 (Homo sapiens), sequence (Q12809 whole entry, looked up): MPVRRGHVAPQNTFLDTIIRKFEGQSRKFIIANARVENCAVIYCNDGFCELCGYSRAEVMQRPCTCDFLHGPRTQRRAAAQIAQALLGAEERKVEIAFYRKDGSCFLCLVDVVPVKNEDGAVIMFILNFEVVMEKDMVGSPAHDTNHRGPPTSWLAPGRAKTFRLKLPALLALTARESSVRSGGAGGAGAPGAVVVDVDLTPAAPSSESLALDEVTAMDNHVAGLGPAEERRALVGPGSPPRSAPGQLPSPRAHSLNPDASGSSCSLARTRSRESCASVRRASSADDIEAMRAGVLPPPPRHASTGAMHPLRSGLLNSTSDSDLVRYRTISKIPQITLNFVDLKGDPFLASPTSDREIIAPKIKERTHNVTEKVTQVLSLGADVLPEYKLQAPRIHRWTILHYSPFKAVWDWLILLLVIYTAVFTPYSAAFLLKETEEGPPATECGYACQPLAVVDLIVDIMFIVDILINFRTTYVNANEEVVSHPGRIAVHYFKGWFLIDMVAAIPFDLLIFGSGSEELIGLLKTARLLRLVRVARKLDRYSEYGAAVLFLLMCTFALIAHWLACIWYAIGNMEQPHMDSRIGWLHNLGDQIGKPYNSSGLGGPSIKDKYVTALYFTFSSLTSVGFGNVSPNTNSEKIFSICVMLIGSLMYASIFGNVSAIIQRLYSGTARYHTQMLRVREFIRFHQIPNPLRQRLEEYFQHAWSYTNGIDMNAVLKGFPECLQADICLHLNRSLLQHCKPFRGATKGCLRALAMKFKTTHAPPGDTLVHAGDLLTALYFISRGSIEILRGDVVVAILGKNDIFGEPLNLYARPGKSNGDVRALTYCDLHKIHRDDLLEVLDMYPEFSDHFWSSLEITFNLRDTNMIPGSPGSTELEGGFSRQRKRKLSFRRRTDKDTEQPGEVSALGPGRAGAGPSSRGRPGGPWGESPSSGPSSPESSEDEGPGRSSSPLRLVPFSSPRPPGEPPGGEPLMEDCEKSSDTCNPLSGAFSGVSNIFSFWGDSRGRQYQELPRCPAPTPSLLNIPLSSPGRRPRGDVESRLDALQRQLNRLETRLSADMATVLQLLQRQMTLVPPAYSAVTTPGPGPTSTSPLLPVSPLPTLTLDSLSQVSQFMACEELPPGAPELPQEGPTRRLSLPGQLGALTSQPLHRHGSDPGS

Regarding `CC[C@@]1(c2ccc(N)cc2)CCC(=O)NC1=O`, the Potency result in the test with 7G8 was “inactive”.

As for `CC1=C2[C@@H]3OC(=O)[C@@H](C)[C@@H]3CC[C@]2(C)C=CC1=O`, the Potency result with 7G8 was “inactive”.

Turning to `CCNc1nc(Cl)nc(NC(C)C)n1`, the Potency in test [1] and in test [2] was over 92 µM in each case. For the same compound, the activity change, negative = cytotoxicity was -18.4% in test [3] and -6.93% [at 91.7 µM] in test [5]. Besides, the Potency entry in test [4], in [14], in test [15] and in test [19] was “inactive” throughout. The call in test [6], in [7], in test [8], in [9], in [10] and in test [11] was inactive. Moreover, the compound was called inactive in [12], in test [13] and in test [16]. Further, the max response in test [17] was 5.56% and -9%; in test [18] it was 2.61% and -2.5%.

As to `O=S1OCC2C(CO1)C1(Cl)C(Cl)=C(Cl)C2(Cl)C1(Cl)Cl` (stereo not given), the Potency in [1] is over 92 µM; in [2], over 92 µM; in test [15] it was 28.2 µM (active). Also, the activity change, negative = cytotoxicity in [3] is -20.5%; in [5] it was -22.1% [at 91.7 µM]. Besides, the Potency result in [4], in test [14] and in [19] was “inactive” in each case. Also, the result in [6], in test [7], in test [9], in test [10], in [12] and in [13] was inactive. The outcome in [16] was inactive. Besides, the max response was 13.3% in [17] and -13.5% in test [18].

In the case of `COC(=O)NC(=S)Nc1ccccc1NC(=S)NC(=O)OC`, the Potency in test [1] and in test [2] was over 92 µM throughout. The activity change, negative = cytotoxicity was -30% in test [3] and -14.2% in test [5]. Further, the Potency result in [4], in test [14], in test [15] and in test [19] was “inactive” each time. The outcome in test [6], in test [7], in [8], in test [9], in test [10] and in [11] was inactive. Moreover, the result in [12], in test [13] and in test [16] was inactive. Also, the max response in test [17] is -1.18% and 2.94%; in [18] it was 1.27% and -9.9%.

For the compound `C#CCN(C)[C@@H](C)Cc1ccccc1`, the Potency entry with 7G8 was “inactive”.

For the compound `CCc1cccc(CC)c1N(COC)C(=O)CCl`, the Potency is over 92 µM in test [2] and 50.1 µM (active) in test [4]. In addition, in [3], the activity change, negative = cytotoxicity was -147% (active). For the same compound, the result in test [6], in [7], in test [8], in [9], in [10] and in [11] was inactive. The result in [12], in [13] and in test [16] was inactive. Also, the Potency result in test [14], in test [15] and in test [19] was “inactive” throughout. Further, the max response in test [17] was 6.28% and -3.56%; in test [18], -15.4% and -21.3%.

As for `C[N+]1(C)[C@@H]2CC[C@H]1CC(OC(=O)[C@@H](CO)c1ccccc1)C2` (stereo not given in full), the Potency entry with 7G8 was “inactive”.

Turning to `CNC[C@H](O)c1ccc(O)cc1`, the Potency entry with 7G8 was “inactive”.

Consider `ClC1=C(Cl)C2(Cl)C3C(Cl)C=CC3C1(Cl)C2(Cl)Cl` (stereo not given), for which the Potency in test [2] is over 92 µM. Also, the Potency entry in test [4], in test [14] and in [19] was “inactive” throughout. In addition, the activity change, negative = cytotoxicity in [5] was -2.85%. Besides, the compound was called inactive in test [6], in test [7], in test [8], in test [9], in test [10] and in test [11]. For the same compound, the compound was called inactive in test [12], in test [13] and in test [16]. Moreover, the max response in test [17] is -10.5%; in test [18], -13.7%.

Turning to `COc1ccc2c(c1OC)CN1CCc3cc4c(cc3[C@H]1C2)OCO4`, the Potency in the test on 7G8 was 3.55 µM (active).

Turning to `ClC1=C(Cl)C2(Cl)C3C4C=CC(C4)C3C1(Cl)C2(Cl)Cl` (stereo not given), the Potency in test [1] was over 92 µM; in test [2], over 92 µM; in test [14], 50.1 µM (active). For the same compound, the activity change, negative = cytotoxicity in test [3] is -10.7%; in test [5], 4.94% [at 91.7 µM]. The Potency entry in [4] is “inactive”. Further, the outcome in test [6], in test [7], in test [8], in [9], in test [10] and in test [11] was inactive. In addition, the call in test [12], in test [13] and in test [16] was inactive. The max response in [17] is -5%; in test [18] it was -24.9%.

For `C[C@H]1CN(C2CCC(C#N)(c3ccc(F)cc3)CC2)CC[C@@]1(C(=O)O)c1ccccc1` (stereo not given in full), the Potency entry in the test with 7G8 was “inactive”.

For `c1ccc(N=Nc2ccccc2)cc1`, the Potency in test [1] and in test [2] was over 92 µM in each case. In addition, the activity change, negative = cytotoxicity in [3] is -2.38%; in test [5], -6.36%. Also, the Potency entry in test [4], in test [14], in test [15] and in test [19] was “inactive” each time. For the same compound, the outcome in test [6], in test [7], in [8], in test [9], in test [10] and in [11] was inactive. Further, the result in test [12], in test [13] and in test [16] was inactive. For the same compound, the max response in test [17] was -6.06% and -16.5%; in [18], 1.24% and -11.6%.

Turning to `NCC[C@H](O)C(=O)N[C@H]1C[C@@H](N)[C@@H](O[C@H]2O[C@@H](CN)[C@@H](O)[C@@H](O)[C@@H]2N)[C@@H](O[C@H]2O[C@@H](CO)[C@@H](O)[C@@H]2O)[C@@H]1O`, in the test with 7G8, the Potency entry was “inactive”.

In the case of `N[C@H]1C[C@H]1c1ccccc1`, the Potency result in the test on 7G8 was “inactive”.

For `CC(=O)O[C@H]1CC[C@@]2(C)C(=CC[C@@H]3[C@H]2CC[C@]2(C)C(=O)CC[C@H]32)C1`, in the test on 7G8, the Potency result was “inactive”.

On to `CN[C@@H](C)[C@H]1CC[C@@H](N)[C@@H](O[C@@H]2[C@@H](O)[C@@H](O[C@H]3OC[C@@](C)(O)[C@@H](NC)[C@@H]3O)[C@H](N)C[C@@H]2N)O1` (tested in a mixture with another compound), for which, in the test on 7G8, the Potency result was “inactive”.
